# Measurements as given in the supplement of paper PMC6555819.
# Legend:
# Experiment in all cases: PBM binding z-score (relative to random genomic background probes); higher = stronger binding; sequences stand for … in GC…GCGATTGACAGCGTAGAATGAAGG
# [1] = system: PPARg:RXRa DBDmut IVT, anti-RXR (DBD mutation: RXRa K156A/R161A, NR concentration 270 nM, RXRa partner concentration 90 nM)
# Method in brief: (§1)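 Scanned fluorescence from custom Agilent 4×180K protein-binding microarrays was regression-normalized. Binding z-scores use random background probes as reference. Ligand-free nuclear receptor dimers were incubated on the arrays for 1 h and detected with antibodies against each partner (one per run).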
# [2] = system: PPARg:RXRa IVT, anti-PPARg (NR concentration 270 nM, RXRa partner concentration 90 nM)
# Method in brief: as §1
# [3] = system: PPARg DBDmut:RXRa IVT, anti-PPARg (DBD mutation: PPARg1 K132A/R137A, NR concentration 270 nM, RXRa partner concentration 90 nM)
# Method in brief: as §1
# [4] = system: PPARg DBDmut IVT, anti-PPARg (DBD mutation: PPARg1 K132A/R137A, NR concentration 270 nM)
# Method in brief: as §1
# [5] = system: PPARg homodimer (NR concentration 180 nM)
# Method in brief: as §1
# [6] = system: PXR:RXRa (NR concentration 270 nM, RXRa partner concentration 90 nM)
# Method in brief: as §1
# [7] = system: PXR homodimer (NR concentration 270 nM)
# Method in brief: as §1
# [8] = system: RARa:RXR (NR concentration 270 nM, RXRa partner concentration 90 nM)
# Method in brief: as §1
# [9] = system: RARa homodimer (NR concentration 270 nM)
# Method in brief: as §1
# [10] = system: RARb:RXRa (NR concentration 270 nM, RXRa partner concentration 90 nM)
# Method in brief: as §1
# [11] = system: RARb homodimer (NR concentration 270 nM)
# Method in brief: as §1
# [12] = system: RARg:RXRa (NR concentration 270 nM, RXRa partner concentration 90 nM)
# Method in brief: as §1
# [13] = system: RARg homodimer (NR concentration 270 nM)
# Method in brief: as §1
# [14] = system: RXRa DBDmut IVT, anti-RXR (DBD mutation: RXRa K156A/R161A, NR concentration 90 nM)
# Method in brief: as §1
# [15] = system: RXRa homodimer (NR concentration 180 nM)
# Method in brief: as §1
# [16] = system: THRa:RXRa (NR concentration 90 nM, RXRa partner concentration 90 nM)
# Method in brief: as §1
# [17] = system: THRa homodimer (NR concentration 90 nM)
# Method in brief: as §1
# [18] = system: VDR homodimer (NR concentration 270 nM)
# Method in brief: as §1
Sequence,PBM binding z-score [1],PBM binding z-score [2],PBM binding z-score [3],PBM binding z-score [4],PBM binding z-score [5],PBM binding z-score [6],PBM binding z-score [7],PBM binding z-score [8],PBM binding z-score [9],PBM binding z-score [10],PBM binding z-score [11],PBM binding z-score [12],PBM binding z-score [13],PBM binding z-score [14],PBM binding z-score [15],PBM binding z-score [16],PBM binding z-score [17],PBM binding z-score [18]
ACTATTAGTTGGCTTAGGGCAACCGATACGACGC,0.277,0.0103,0.854,1.29,0.354,-0.139,0.29,0.151,0.786,0.506,0.69,0.504,0.733,0.512,0.326,0.788,0.529,0.021
CCTACTGGACCATCAGGTCATTGATATCAACGTT,2.13,2.58,0.468,0.568,2.23,2.09,1.45,2.25,1.47,1.97,2.7,1.67,1.56,1.08,1.37,3.38,3.78,2.38
TCATATAGGTAAATGCTAGGCGAAAGTCCGATCT,3.99,1.93,1.19,0.583,0.561,0.4,0.459,0.458,0.728,0.249,-0.15,0.217,0.256,1.43,0.556,0.231,0.0597,0.181
TCTTGTAGATCAAGCAGTTTAAGAAAGCCTGAGT,1.32,0.194,0.902,-0.105,-0.414,0.133,-0.14,0.0935,-0.0919,-0.137,-0.362,-0.283,-0.421,0.644,-0.114,-0.266,-0.588,-0.00897
CGTCAAAGTTCAACTAAGGTGACGTAAAGCACGC,0.538,2.53,-0.0247,0.457,4.07,5.89,4.65,4.4,1.76,5.17,4.55,5.96,6.76,4.56,5.33,5.17,1.95,4.18
GCTGCTAGGTCAGGTTGGACAGCTAACGGGTACG,2.44,2.18,-0.356,-0.812,0.345,0.082,-0.273,0.436,-0.846,3.39,2.35,2.56,3.42,0.208,1.06,1.69,0.46,0.386
GATACAGGGTCAGCTAGAGACCAGAGTATGGAAA,1.1,2.34,0.401,-0.539,1.14,1.89,0.00163,2.98,0.39,3.53,2.5,4.48,4.19,0.915,3.99,2.5,0.211,0.881
CTCGAAAGGTCGTGCTCAGGTGAGTATCCCAAAC,0.866,1.8,0.243,-0.461,1.25,3.1,0.327,3.67,-0.0794,3.83,2.88,5.08,3.47,2.02,4.66,4.05,1.22,0.742
TATACAGGGTCAAAGGCCATAGTACGAATGTCGA,2.29,5.22,3.81,1.65,2.99,4.83,0.657,6.64,1.1,4.56,3.79,5.96,5.29,3.05,7.75,3.78,0.843,3.25
TGATATAGGTAAATGCTAGGTGAAAGTCCGATCT,4.45,3.66,0.978,0.956,0.829,-0.09,0.293,0.178,1.15,0.212,0.551,0.276,0.33,-0.331,0.453,1.18,0.59,-0.0449
CCTTACGGGTCAAGGTTATGGCACGGGTGGTACG,1.51,3.59,-0.207,-0.604,1.88,3.27,0.134,4.13,1.04,4.04,3.66,5.06,4.67,1.1,5.31,3,0.804,1.45
CTCGAAAGGTCGCGCTCAGGTGAGTATACCAAAC,1.22,2.52,1.3,0.149,2.13,3.65,-0.145,4.74,-0.225,4.46,3.47,5.54,4.9,2.28,5.79,4.23,1.01,1.35
ATATGTAGGTTATCGGATCATTCAGTTTGCGCAT,7.18,6.73,2.24,2.07,1.46,0.908,0.884,1.05,1.48,0.993,0.853,0.837,0.866,0.702,1.12,0.794,0.624,0.764
ATATGTAAGTTACATCCGGGTCATTCAGGCTATG,1.5,2.35,1.58,1.58,1.11,3.02,2.6,2.96,0.872,1.72,2.56,1.71,1.21,1.07,2.15,3.43,2.33,3.16
